{"source": "PubChem BioAssay", "key": {"[1]": {"tested_on": "Hepatitis C virus NS3 helicase", "experiment": "HCV NS3 helicase inhibitors, primary screen, biochemical, fluorescence polarization, LOPAC1280 library (AID 687035; in the data active means inhibition above about 37%)", "settings": "Purified HCV NS3 helicase, Cy5-dT15 ssDNA binding fluorescence polarization; stronger effect = higher value; concentration not given here"}, "[2]": {"experiment": "Cy5 fluorescence quenching or enhancement artefacts, artefact control for HCV NS3 helicase inhibitor project, biochemical, LOPAC1280 (AID 687037)", "settings": "Cy5-DNA-NS3h complex fluorescence interference counterscreen"}, "[3]": {"tested_on": "Aerobactin synthetase IucA (Klebsiella pneumoniae, hypervirulent)", "experiment": "IucA enzyme inhibition, biochemical, LOPAC library, absorbance readout (AID 1346212);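 further: 100% = no compound wells and 0% = no enzyme wells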", "settings": "IucA enzyme assay, absorbance (OD) readout; stronger effect = lower value; concentration not given here"}, "[4]": {"experiment": "sensitizers of A549 cells to miR-34 induction, primary screen, imaging, A549 dox-inducible miR-34, nuclei and caspase counts (AID 1347080;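 active means compounds whose cell count with miR-34 switched on is under 0.7 times the count with it off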)", "settings": "A549 miR-34 inducible, Hoechst nuclei count, 48 h"}, "[5]": {"experiment": "phospholipid biosynthesis inhibitors in animal cells, primary screen, cell-based, LOPAC library, screen 4 (AID 1347384)", "settings": "phospholipid biosynthesis inhibition screen, at 10 µM"}, "[6]": {"experiment": "viability rescue of complex I mutant cybrids, primary screen, cell-based, galactose medium, ATP luminescence (AID 1645843;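 active means z-score of at least 1.8 in each of two replicates, scored against plate mean and spread of sample wells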;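 further: positive z means more ATP and so rescue of galactose-driven cybrid death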)", "settings": "complex I mutant cybrid cells, 72 h, stronger effect = higher value"}, "[7]": {"experiment": "circadian clock period modulators, cell-based, LOPAC library, luminescence reporter (AID 2774)", "settings": "circadian reporter cells, at 7 µM, actives lie on both sides"}, "[8]": {"experiment": "liver-stage malaria parasite growth inhibition, primary screen, cell-based, HepG2, luciferase luminescence, HepG2 viability (AID 624349; in the data active means parasite load remaining mostly below about 12%, no sharp cut-off; inactive means mostly above about 10%;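 further: 100% = mean of DMSO negative control wells on the same plate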)", "settings": "P. berghei liver stage in HepG2, luciferase luminescence, concentration not given here; parasite load remaining: stronger effect = lower value; viability: measured here: HepG2 viability without parasites"}, "[9]": {"experiment": "survival rescue of mitochondrial mutant cells in low glucose, primary screen, MELAS cybrids, Rieske KO mouse fibroblasts, CellTiter-Glo (AID 1508586;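 active means mean z-score across replicates of 1.96 or higher in either the MELAS or the Rieske mutant cell line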;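 further: z relative to plate mean and SD of compound and empty wells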)"}, "[10]": {"experiment": "hESC survival regulators, cell-based (AID 493140);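 further: cells exposed to compounds for four days before counting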", "settings": "human embryonic stem cell survival screen; stronger effect = higher value"}, "[11]": {"settings": "measured here: relative caspase fold change +Dox/-Dox"}, "[12]": {"settings": "measured here: total cells with miR-34 induction, stronger effect = lower value"}, "[13]": {"settings": "measured here: total cells without miR-34 induction"}}, "note": "Calls of active or inactive are those of the source. Unless noted, how the calls were made is not given here.", "data": [{"smiles": "Cc1cc([C@@H]2CCCN2C)on1", "values": [{"measurement": "inhibition", "setting": "[1]", "value": "-6% (inactive)"}, {"measurement": "fluorescence ratio (interference)", "setting": "[2]", "value": "1 (inactive)"}, {"measurement": "remaining activity", "setting": "[3]", "value": "91.6% (inactive)"}, {"measurement": "fold change", "setting": "[4]; stronger effect = lower value", "value": "0.924 (inactive)"}, {"measurement": "fold change", "setting": "[4]; [11]", "value": 1.47}, {"measurement": "cell count", "setting": "[4]; [12]", "value": 9420}, {"measurement": "cell count", "setting": "[4]; [13]", "value": 10200}, {"measurement": "outcome", "setting": "[5]", "value": "inactive"}, {"measurement": "z-score", "setting": "[6]", "value": "0.41 (inactive)"}]}, {"smiles": "CNC(=O)OCC[N+](C)(C)C", "values": [{"measurement": "period change", "setting": "[7]", "value": "-0.01 h (inactive)"}, {"measurement": "remaining activity", "setting": "[3]", "value": "109% (inactive)"}]}, {"smiles": "CCCN1CCC[C@@H](c2cccc(C#N)c2)C1", "values": [{"measurement": "period change", "setting": "[7]", "value": "-0.025 h (inactive)"}, {"measurement": "remaining activity", "setting": "[3]", "value": "122% (inactive)"}]}, {"smiles": "CC(C)(O)[C@@H]1C2OC(=O)C1[C@]1(O)C[C@H]3O[C@]34C(=O)O[C@H]2[C@]14C", "note": "(stereo partly drawn) (tested in a mixture with another compound)", "values": [{"measurement": "remaining activity", "setting": "[3]", "value": "128% (inactive)"}, {"measurement": "outcome", "setting": "[5]", "value": "inactive"}]}, {"smiles": "CC(C)[C@H]1CN[C@H](C(=O)O)[C@H]1CC(=O)O", "values": [{"measurement": "inhibition", "setting": "[1]", "value": "1% (inactive)"}, {"measurement": "fluorescence ratio (interference)", "setting": "[2]", "value": "1 (inactive)"}, {"measurement": "remaining activity", "setting": "[3]", "value": "93.8% (inactive)"}, {"measurement": "fold change", "setting": "[4]; stronger effect = lower value", "value": "0.952 (inactive)"}, {"measurement": "fold change", "setting": "[4]; [11]", "value": 0.99}, {"measurement": "cell count", "setting": "[4]; [12]", "value": 9550}, {"measurement": "cell count", "setting": "[4]; [13]", "value": 10000}, {"measurement": "outcome", "setting": "[5]", "value": "inactive"}, {"measurement": "z-score", "setting": "[6]", "value": "0.11 (inactive)"}]}, {"smiles": "C[Se]C[C@H](N)C(=O)O", "values": [{"measurement": "period change", "setting": "[7]", "value": "-0.13 h (inactive)"}, {"measurement": "inhibition", "setting": "[1]", "value": "-5% (inactive)"}, {"measurement": "fluorescence ratio (interference)", "setting": "[2]", "value": "1 (inactive)"}, {"measurement": "remaining activity", "setting": "[3]", "value": "106% (inactive)"}]}, {"smiles": "O=C(OC1CCN(CCCl)CC1)C(c1ccccc1)c1ccccc1", "values": [{"measurement": "period change", "setting": "[7]", "value": "-0.15 h (inactive)"}, {"measurement": "remaining activity", "setting": "[3]", "value": "106% (inactive)"}]}, {"smiles": "CCc1c(C(=O)OC)ncc2[nH]c3cc(OC)c(OC)cc3c12", "values": [{"measurement": "period change", "setting": "[7]", "value": "0.185 h (inactive)"}, {"measurement": "remaining activity", "setting": "[3]", "value": "93% (inactive)"}]}, {"smiles": "N[C@@H](Cn1ccc(=O)[nH]c1=O)C(=O)O", "values": [{"measurement": "period change", "setting": "[7]", "value": "0.095 h (inactive)"}, {"measurement": "remaining activity", "setting": "[3]", "value": "122% (inactive)"}]}, {"smiles": "Oc1ccc2c3c1O[C@H]1c4[nH]c5ccccc5c4C[C@@]4(O)[C@@H](C2)N(CC2CC2)CC[C@]314", "values": [{"measurement": "parasite load remaining", "setting": "[8]", "value": "47.8% (inactive)"}, {"measurement": "viability", "setting": "[8]", "value": 98.5, "unit": "%"}, {"measurement": "remaining activity", "setting": "[3]", "value": "108% (inactive)"}, {"measurement": "fold change", "setting": "[4]; stronger effect = lower value", "value": "0.934 (inactive)"}, {"measurement": "fold change", "setting": "[4]; [11]", "value": 1.1}, {"measurement": "cell count", "setting": "[4]; [12]", "value": 8700}, {"measurement": "cell count", "setting": "[4]; [13]", "value": 9320}, {"measurement": "z-score", "setting": "[9]; MELAS cybrid survival, CellTiter-Glo 48 h, stronger effect = higher value", "value": "0.24 (inactive)"}, {"measurement": "z-score", "setting": "[9]; Rieske KO mouse fibroblast survival, CellTiter-Glo 72 h", "value": 0.662}, {"measurement": "z-score", "setting": "[6]", "value": "-0.405 (inactive)"}]}, {"smiles": "COc1ccc2c(c1)[C@@]13CCCC[C@H]1[C@@H](C2)NCC3", "values": [{"measurement": "period change", "setting": "[7]", "value": "-0.085 h (inactive)"}, {"measurement": "inhibition", "setting": "[1]", "value": "-5% (inactive)"}, {"measurement": "fluorescence ratio (interference)", "setting": "[2]", "value": "1 (inactive)"}, {"measurement": "remaining activity", "setting": "[3]", "value": "108% (inactive)"}]}, {"smiles": "O=[N+]([O-])c1ccc(O[C@@H]2O[C@H](CO)[C@@H](O)[C@H](O)[C@H]2F)c([N+](=O)[O-])c1", "values": [{"measurement": "period change", "setting": "[7]", "value": "-0.07 h (inactive)"}, {"measurement": "remaining activity", "setting": "[3]", "value": "96.8% (inactive)"}]}, {"smiles": "CCN(CC)C(=O)N[C@@H]1C[C@@H]2c3cccc4[nH]cc(c34)C[C@H]2N(C)C1", "values": [{"measurement": "period change", "setting": "[7]", "value": "0.085 h (inactive)"}, {"measurement": "remaining activity", "setting": "[3]", "value": "102% (inactive)"}]}, {"smiles": "NCC#Cc1ccccc1", "values": [{"measurement": "period change", "setting": "[7]", "value": "0.045 h (inactive)"}, {"measurement": "remaining activity", "setting": "[3]", "value": "96.6% (inactive)"}]}, {"smiles": "O=C(O)C1C2CCC(O2)C1C(=O)O", "note": "(stereo not drawn)", "values": [{"measurement": "period change", "setting": "[7]", "value": "0.03 h (inactive)"}, {"measurement": "survival", "setting": "[10]", "value": "66 (inactive)"}, {"measurement": "remaining activity", "setting": "[3]", "value": "81.7% (inactive)"}]}, {"smiles": "C=CCN1CC[C@]23c4c5ccc(O)c4O[C@@H]2/C(=N/N=C2\\CC[C@@]4(O)C6Cc7ccc(O)c8c7[C@@]4(CCN6CC=C)[C@@H]2O8)CC[C@@]3(O)C1C5", "values": [{"measurement": "period change", "setting": "[7]", "value": "0.015 h (inactive)"}, {"measurement": "remaining activity", "setting": "[3]", "value": "108% (inactive)"}]}, {"smiles": "CCN(CC)c1ncnc2c1ncn2[C@@H]1O[C@H](COP(=O)(O)OP(=O)(O)C(Br)(Br)P(=O)(O)O)[C@@H](O)[C@H]1O", "values": [{"measurement": "period change", "setting": "[7]", "value": "0.205 h (inactive)"}, {"measurement": "inhibition", "setting": "[1]", "value": "-1% (inactive)"}, {"measurement": "fluorescence ratio (interference)", "setting": "[2]", "value": "1 (inactive)"}, {"measurement": "remaining activity", "setting": "[3]", "value": "110% (inactive)"}, {"measurement": "fold change", "setting": "[4]; stronger effect = lower value", "value": "1.01 (inactive)"}, {"measurement": "fold change", "setting": "[4]; [11]", "value": 2.23}, {"measurement": "cell count", "setting": "[4]; [12]", "value": 10400}, {"measurement": "cell count", "setting": "[4]; [13]", "value": 10200}, {"measurement": "z-score", "setting": "[6]", "value": "0.37 (inactive)"}]}, {"smiles": "CC(=O)[C@H]1CC[C@H]2[C@@H]3CC[C@H]4C[C@](C)(O)CC[C@]4(C)[C@H]3CC[C@]12C", "values": [{"measurement": "inhibition", "setting": "[1]", "value": "-2% (inactive)"}, {"measurement": "fluorescence ratio (interference)", "setting": "[2]", "value": "1 (inactive)"}, {"measurement": "remaining activity", "setting": "[3]", "value": "116% (inactive)"}, {"measurement": "fold change", "setting": "[4]; stronger effect = lower value", "value": "0.971 (inactive)"}, {"measurement": "fold change", "setting": "[4]; [11]", "value": 1.33}, {"measurement": "cell count", "setting": "[4]; [12]", "value": 10300}, {"measurement": "cell count", "setting": "[4]; [13]", "value": 10600}, {"measurement": "outcome", "setting": "[5]", "value": "inactive"}, {"measurement": "z-score", "setting": "[6]", "value": "-0.05 (inactive)"}]}, {"smiles": "CCCN(CCC)C(=O)Cc1c(-c2ccc(Cl)cc2)nc2c(Cl)cc(Cl)cn12", "values": [{"measurement": "period change", "setting": "[7]", "value": "-0.05 h (inactive)"}, {"measurement": "remaining activity", "setting": "[3]", "value": "120% (inactive)"}]}, {"smiles": "Clc1ccc(C(c2ccc(Cl)cc2)n2cc[n+](CC(OCc3ccc(Cl)cc3Cl)c3ccc(Cl)cc3Cl)c2)cc1", "note": "(stereo not drawn)", "values": [{"measurement": "period change", "setting": "[7]", "value": "-0.26 h (inactive)"}, {"measurement": "inhibition", "setting": "[1]", "value": "-3% (inactive)"}, {"measurement": "fluorescence ratio (interference)", "setting": "[2]", "value": "0.9 (inactive)"}, {"measurement": "remaining activity", "setting": "[3]", "value": "106% (inactive)"}, {"measurement": "fold change", "setting": "[4]; stronger effect = lower value", "value": "0.883 (inactive)"}, {"measurement": "fold change", "setting": "[4]; [11]", "value": 1.87}, {"measurement": "cell count", "setting": "[4]; [12]", "value": 1420}, {"measurement": "cell count", "setting": "[4]; [13]", "value": 1610}, {"measurement": "z-score", "setting": "[6]", "value": "-1.52 (inactive)"}]}]}
